# Assay results published in PubChem BioAssay (NCI).
# About 79,000 compounds went through this panel and 15% of them were active in at least one assay; those are over-represented in the sample as a whole. Values without a mark were called inactive. Active and inactive are the calls of the source. Rule as the data show it: active = growth inhibition above about 70%; inactive = the rest.
# Tests used:
# [1] = NCI Yeast Anticancer Drug Screen. Data for the rad52 strain (AID 147);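 also: 0% = growth of vehicle-treated control cultures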; settings: S. cerevisiae rad52 mutant growth inhibition, hits give high values
# In short: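 Compounds are applied to a genetically defined yeast strain lacking normal DNA damage repair, and inhibition of growth is expressed relative to cultures given vehicle only.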
# [2] = NCI Yeast Anticancer Drug Screen. Data for the wt1 strain (AID 149);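 also: 0% = growth of vehicle-treated wt1 cultures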; settings: S. cerevisiae wt1 strain (SPY 50644) growth inhibition, hits give high values
# In short: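 The wt1 strain was treated with compounds, and growth was compared with vehicle-treated cultures to give inhibition.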
# [3] = NCI Yeast Anticancer Drug Screen. Data for the rad50EPP+ strain (AID 151);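 also: 0% = growth of vehicle-treated control cultures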; settings: S. cerevisiae rad50 mutant strain, hits give high values
# In short: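 Compounds were applied to the rad50EPP+ yeast strain, which bears a defined DNA repair alteration, and growth inhibition was determined relative to vehicle-treated cultures.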
# [4] = NCI Yeast Anticancer Drug Screen. Data for the rad50 strain (AID 155);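 also: 0% = growth of vehicle-only cultures of the same strain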; settings: S. cerevisiae rad50 strain growth inhibition, hits give high values
# In short: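 Cells are treated with compound, grown, and their growth is then scored against vehicle-only cultures of the same repair-deficient yeast strain.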
# [5] = NCI Yeast Anticancer Drug Screen. Data for the mec2-1 strain (AID 157); settings: S. cerevisiae mec2-1 strain, hits give high values
# In short: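 Strain: mec2-1 (DNA repair/cell cycle alteration). Compound exposure, then growth measured; inhibition expressed relative to vehicle.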
# [6] = NCI Yeast Anticancer Drug Screen. Data for the rad14 strain (AID 159);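 also: 0% = growth of vehicle-treated control cultures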; settings: S. cerevisiae rad14 strain growth inhibition, hits give high values
# In short: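 Readout: yeast growth inhibition, referenced to vehicle-only cultures. Strain bears a defined alteration in DNA damage repair.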
# [7] = NCI Yeast Anticancer Drug Screen. Data for the sgs1 mgt1 strain (AID 161);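 also: 0% = growth of cultures given vehicle only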; settings: S. cerevisiae sgs1 mgt1 strain, hits give high values
# In short: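 Read-out: growth inhibition vs vehicle controls. Cells: mutant yeast strain deficient in DNA damage repair.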
# [8] = NCI Yeast Anticancer Drug Screen. Data for the CLN2oe strain (AID 163);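 also: 0% = growth of vehicle-only control cultures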; settings: S. cerevisiae CLN2oe strain, hits give high values
# In short: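 Growth of a genetically modified yeast strain is measured after compound exposure and compared with cultures given vehicle alone.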
# [9] = NCI Yeast Anticancer Drug Screen. Data for the cln2 rad14 strain (AID 165);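 also: 0% = growth equal to vehicle treated cultures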; settings: S. cerevisiae cln2 rad14 strain, hits give high values
# In short: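 Compounds are applied to the cln2 rad14 yeast strain, and growth is then compared with that of vehicle-treated cultures to give inhibition.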
# [10] = NCI Yeast Anticancer Drug Screen. Data for the bub3 strain (AID 167); settings: S. cerevisiae bub3 mutant strain, hits give high values
# In short: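 Part of a panel of yeast mutants defective in DNA damage repair or cell cycle regulation. Each strain is grown with compound, and inhibition is calculated relative to solvent-treated cultures.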
# [11] = NCI Yeast Anticancer Drug Screen. Data for the wt2 strain (AID 169);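 also: 0% = growth of vehicle-treated yeast cultures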; settings: S. cerevisiae wt2 strain growth inhibition, hits give high values
# In short: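 This strain belongs to a panel of yeast strains with defined genetic alterations in DNA damage repair or cell cycle control. Compounds are applied, and growth inhibition is measured against vehicle-treated cultures.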
# [12] = NCI Yeast Anticancer Drug Screen. Data for the mlh1 strain (AID 171);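 also: 0% = growth of vehicle-treated control cultures of the same strain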; settings: S. cerevisiae mlh1 strain growth inhibition, hits give high values
# In short: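 Growth of the mutant yeast strain after compound exposure, expressed as inhibition relative to vehicle-only controls.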
# [13] = NCI Yeast Anticancer Drug Screen. Data for the sgs1 strain (AID 173);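 also: 0% = growth of vehicle-only control cultures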; settings: S. cerevisiae sgs1 mutant, hits give high values
# In short: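 Growth of a yeast strain bearing a defined genetic alteration is measured after compound treatment. Inhibition is expressed relative to vehicle-only controls.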
# [14] = NCI Yeast Anticancer Drug Screen. Data for the mlh1 rad18 strain (AID 175); settings: S. cerevisiae mlh1 rad18 strain growth inhibition, hits give high values
# In short: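 Read-out is yeast growth inhibition, calculated against vehicle-only controls. The compound was applied to a strain engineered with DNA damage repair alterations.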
# [15] = NCI Yeast Anticancer Drug Screen. Data for the rad18 strain (AID 177); settings: S. cerevisiae rad18 mutant growth inhibition, hits give high values
# In short: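 Growth of the mutant yeast strain after compound exposure, normalised to vehicle-only cultures.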
# [16] = at 5.0 µM (retest, dose inferred, filed as 0.5)
# [17] = at 50.0 µM (retest, dose inferred, filed as 5.0)
smiles,measurement,setting,value
COc1ccccc1/C=C1\Sc2scc(-c3cccc([N+](=O)[O-])c3)[n+]2C1=O,growth inhibition,[1]; at 1.2 µM,31%
same,growth inhibition,[1]; at 3.7 µM,80% (active)
same,growth inhibition,[1]; at 11.0 µM,98% (active)
same,growth inhibition,[1]; at 33.0 µM,97% (active)
same,growth inhibition,[1]; at 100.0 µM,93% (active)
same,growth inhibition,[2]; at 1.2 µM,33%
same,growth inhibition,[2]; at 3.7 µM,91% (active)
same,growth inhibition,[2]; at 11.0 µM,99% (active)
same,growth inhibition,[2]; at 33.0 µM,98% (active)
same,growth inhibition,[2]; at 100.0 µM,94% (active)
same,growth inhibition,[3]; at 1.2 µM,11%
same,growth inhibition,[3]; at 3.7 µM,80% (active)
same,growth inhibition,[3]; at 11.0 µM,95% (active)
same,growth inhibition,[3]; at 33.0 µM,96% (active)
same,growth inhibition,[3]; at 100.0 µM,88% (active)
same,growth inhibition,[4]; at 1.2 µM,47%
same,growth inhibition,[4]; at 3.7 µM,93% (active)
same,growth inhibition,[4]; [16],12%
same,growth inhibition,[4]; at 11.0 µM,98% (active)
same,growth inhibition,[4]; at 33.0 µM,92% (active)
same,growth inhibition,[4]; [17],96% (active)
same,growth inhibition,[4]; at 50.0 µM,85.7% (active)
same,growth inhibition,[4]; at 100.0 µM,91% (active)
same,growth inhibition,[5]; at 1.2 µM,67%
same,growth inhibition,[5]; at 3.7 µM,98% (active)
same,growth inhibition,[5]; [16],16%
same,growth inhibition,[5]; at 11.0 µM,99% (active)
same,growth inhibition,[5]; at 33.0 µM,96% (active)
same,growth inhibition,[5]; [17],96% (active)
same,growth inhibition,[5]; at 50.0 µM,89.1% (active)
same,growth inhibition,[5]; at 100.0 µM,90% (active)
same,growth inhibition,[6]; at 1.2 µM,28%
same,growth inhibition,[6]; at 3.7 µM,90% (active)
same,growth inhibition,[6]; at 11.0 µM,99% (active)
same,growth inhibition,[6]; at 33.0 µM,97% (active)
same,growth inhibition,[6]; at 100.0 µM,94% (active)
same,growth inhibition,[7]; [16],46%
same,growth inhibition,[7]; [17],98% (active)
same,growth inhibition,[7]; at 50.0 µM,89.3% (active)
same,growth inhibition,[8]; at 1.2 µM,46%
same,growth inhibition,[8]; at 3.7 µM,82% (active)
same,growth inhibition,[8]; at 11.0 µM,99% (active)
same,growth inhibition,[8]; at 33.0 µM,97% (active)
same,growth inhibition,[8]; at 100.0 µM,95% (active)
same,growth inhibition,[9]; [16],15%
same,growth inhibition,[9]; [17],96% (active)
same,growth inhibition,[9]; at 50.0 µM,87.6% (active)
same,growth inhibition,[10]; at 1.2 µM,70% (active)
same,growth inhibition,[10]; at 3.7 µM,96% (active)
same,growth inhibition,[10]; [16],92% (active)
same,growth inhibition,[10]; at 11.0 µM,99% (active)
same,growth inhibition,[10]; at 33.0 µM,95% (active)
same,growth inhibition,[10]; [17],95% (active)
same,growth inhibition,[10]; at 50.0 µM,83.8% (active)
same,growth inhibition,[10]; at 100.0 µM,84% (active)
same,growth inhibition,[11]; at 1.2 µM,18%
same,growth inhibition,[11]; at 3.7 µM,59%
same,growth inhibition,[11]; at 11.0 µM,98% (active)
same,growth inhibition,[11]; at 33.0 µM,98% (active)
same,growth inhibition,[11]; at 100.0 µM,95% (active)
same,growth inhibition,[12]; at 1.2 µM,34%
same,growth inhibition,[12]; at 3.7 µM,89% (active)
same,growth inhibition,[12]; at 11.0 µM,99% (active)
same,growth inhibition,[12]; at 33.0 µM,97% (active)
same,growth inhibition,[12]; at 100.0 µM,90% (active)
same,growth inhibition,[13]; at 1.2 µM,34%
same,growth inhibition,[13]; at 3.7 µM,89% (active)
same,growth inhibition,[13]; at 11.0 µM,99% (active)
same,growth inhibition,[13]; at 33.0 µM,97% (active)
same,growth inhibition,[13]; at 100.0 µM,90% (active)
same,growth inhibition,[14]; [16],13%
same,growth inhibition,[14]; [17],96% (active)
same,growth inhibition,[14]; at 50.0 µM,89.2% (active)
same,growth inhibition,[15]; at 1.2 µM,14%
same,growth inhibition,[15]; at 3.7 µM,82% (active)
same,growth inhibition,[15]; at 11.0 µM,98% (active)
same,growth inhibition,[15]; at 33.0 µM,96% (active)
same,growth inhibition,[15]; at 100.0 µM,93% (active)
